Measurements from PubChem BioAssay AID1159580 (chemical genetic matrix, 2015).
Out of some 5,500 compounds screened, about 2,000 (36%) were called active. Another 18% or so got no clear call; they are omitted. Cut-off read from the data, not from the text of the source: active = normalized growth mostly below about 0.91 (no sharp cut-off); inconclusive = no clear call, values can overlap the other calls; inactive = mostly above about 0.92. This is one part of the list.

Assay: chemical genetic growth profiling, strain panel (AID 1159580);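 note: tested at 20 µM; growth read once vehicle control cultures reached saturation at 30 °C; 1 = growth at the plate median or of vehicle wells; lower values mean less growth of the strain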
Conditions: S. cerevisiae deletion strains, growth OD

Measured: normalized growth

CCCOc1ccc(C(=O)OCCN(CC)CC)cc1N
inactive: locus YAL021C, strain ccr4, active compounds read low 0.979 | locus YAL026C, strain drs2, active compounds read low 1.01 | locus YAL030W, strain snc1, active compounds read low 1 | locus YBL061C, strain skt5, active compounds read low 1 | locus YBR009C, strain hhf1, active compounds read low 1.03 | locus YBR023C, strain chs3, active compounds read low 1.02 | locus YBR171W, strain sec66, active compounds read low 1.02 | locus YBR231C, strain swc5, active compounds read low 1.01 | locus YBR279W, strain paf1, active compounds read low 1.01 | locus YCL011C, strain gbp2, active compounds read low 1 | locus YCL016C, strain dcc1, active compounds read low 1 | locus YCL061C, strain MRC1, active compounds read low 1 | locus YCL069W, strain vba3, active compounds read low 0.999 | locus YCR088W, strain abp1, active compounds read low 1.01 | locus YDL005C, strain med2, active compounds read low 1.01 | locus YDL040C, strain nat1, active compounds read low 1 | locus YDR001C, strain nth1, active compounds read low 1 | locus YDR069C, strain doa4, active compounds read low 1.01 | locus YDR137W, strain rgp1, active compounds read low 1.04 | locus YDR159W, strain sac3, active compounds read low 1.02 | locus YDR195W, strain ref2 0.964 | locus YDR297W, strain sur2, active compounds read low 1 | locus YDR334W, strain swr1, active compounds read low 0.995 | locus YDR335W, strain msn5, active compounds read low 1 | locus YDR392W, strain spt3, active compounds read low 1.02 | locus YEL003W, strain gim4, active compounds read low 1.01 | locus YEL037C, strain rad23, active compounds read low 0.979 | locus YEL061C, strain CIN8 (second series), active compounds read low 1 | locus YER015W, strain faa2, active compounds read low 1.03 | locus YER016W, strain bim1, active compounds read low 1 | locus YER111C, strain swi4, active compounds read low 0.999 | locus YER155C, strain BEM2 (second series), active compounds read low 1 | locus YFR010W, strain ubp6, active compounds read low 0.996 | locus YGL167C, strain pmr1, active compounds read low 1.01 | locus YGL173C, strain kem1, active compounds read low 1 | locus YGL227W, strain vid30, active compounds read low 1 | locus YGL240W, strain doc1, active compounds read low 1.02 | locus YGL253W, strain hxk2, active compounds read low 1.01 | locus YHR013C, strain ard1, active compounds read low 1.01 | locus YHR027C, strain rpn1, active compounds read low 1 | locus YHR030C, strain SLT2, active compounds read low 1.05 | locus YHR079C, strain IRE1, active compounds read low 1.04 | locus YHR142W, strain chs7, active compounds read low 0.981 | locus YJL092W, strain hpr5, active compounds read low 1 | locus YJL095W, strain BCK1 (second series), active compounds read low 1 | locus YJL095W, strain BCK1, active compounds read low 1 | locus YJL115W, strain asf1, active compounds read low 1 | locus YJL129C, strain trk1, active compounds read low 0.995 | locus YJL154C, strain vps35, active compounds read low 1.01 | locus YJL164C, strain tpk1, active compounds read low 0.999 | locus YJL166W, strain qcr8, active compounds read low 1 | locus YJL187C, strain SWE1, active compounds read low 1 | locus YJR066W, strain TOR1, active compounds read low 0.972 | locus YKL160W, strain elf1, active compounds read low 0.989 | locus YKR026C, strain gcn3, active compounds read low 0.984 | locus YKR091W, strain srl3, active compounds read low 1 | locus YLL001W, strain dnm1, active compounds read low 1.01 | locus YLL026W, active compounds read low 1.01 | locus YLL041C, strain sdh2, active compounds read low 0.998 | locus YLR027C, strain aat2, active compounds read low 1 | locus YLR113W, strain HOG1, active compounds read low 0.968 | locus YLR221C, strain rsa3, active compounds read low 1 | locus YLR258W, strain gsy2, active compounds read low 1.01 | locus YLR262C, strain YPT6 (second series), active compounds read low 1.01 | locus YLR320W, strain mms22, active compounds read low 1.02 | locus YLR342W, strain FKS1, active compounds read low 0.999 | locus YLR357W, strain rsc2, active compounds read low 1.01 | locus YLR370C, strain arc18, active compounds read low 1.01 | locus YLR384C, strain iki3, active compounds read low 1 | locus YML120C, strain ndi1, active compounds read low 1.01 | locus YMR058W, strain fet3, active compounds read low 1.01 | locus YMR125W, strain sto1, active compounds read low 1.02 | locus YMR129W, active compounds read low 1.01 | locus YMR205C, strain PFK2, active compounds read low 1.04 | locus YMR231W, strain pep5, active compounds read low 1 | locus YNL071W, strain lat1, active compounds read low 1 | locus YNL183C, strain NPR1, active compounds read low 0.966 | locus YNL209W, strain ssb2, active compounds read low 1 | locus YNL248C, strain rpa49, active compounds read low 0.971 | locus YNL322C, strain KRE1 (second series), active compounds read low 1.01 | locus YNR049C, strain mso1, active compounds read low 1 | locus YOR001W, strain rrp6, active compounds read low 0.984 | locus YOR070C, strain gyp1, active compounds read low 1.02 | locus YOR080W, strain dia2, active compounds read low 1 | locus YOR083W, strain WHI5, active compounds read low 0.986 | locus YOR106W, strain vam3, active compounds read low 0.994 | locus YOR231W, strain MKK1, active compounds read low 1.03 | locus YOR265W, strain rbl2, active compounds read low 1 | locus YOR270C, strain vph1, active compounds read low 1.04 | locus YOR290C, strain snf2, active compounds read low 1.01 | locus YPL051W, strain arl3, active compounds read low 0.997 | locus YPL078C, strain atp4, active compounds read low 0.98 | locus YPL106C, strain sse1, active compounds read low 1.01 | locus YPL240C, strain hsp82, active compounds read low 0.988 | locus YPL256C, strain CLN2, active compounds read low 1.02
